The list is not random: actives were taken first. Their share in the collection is about 19%.
Lassa entry inh – Lassa virus entry inhibition; Lassa virus pseudotype entry inhibition, cell reporter; Potency, µM (top dose mostly 37.9 µM), for the others: top-dose activity change, negative = inhibition, actives largely listed as inhibitors; 300,000 tested, 1.2% active; calls by dose curve; tested in HEK293 cells; further: potency means the concentration at half of the fitted maximal effect; on the % scale 0 is the no-effect control and ±100 the full control effect; nearly all actives have a fitted effect of over 50% in size
Pf growth 96h – inhibits malaria parasite growth, 96 h; P. falciparum luciferase reporter growth, 96 h; Potency, µM (titrated, usually from 28.7 µM), for inactives: at the highest dose activity change, negative = inhibition, actives largely listed as inhibitors; 320,000 tested, 6.9% active; AID 504834; further: potency means the concentration at half of the fitted maximal effect; on the % scale 0 is the no-effect control and ±100 the full control effect
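96 h incubation, 37 C, 5% CO2, of luciferase-reporter P. falciparum-infected RBCs (2% hematocrit, 0.05% parasitemia final) with test compounds; endpoint luminescence.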
CHX counter – affects cycloheximide protein synthesis inhibition readout, counter-screen; 300,000 tested, 12% active; cell reporter, cycloheximide protein synthesis inhibition counterscreen; max response, %; in the data active means max response mostly above about 13%, no sharp cut-off; inactive means mostly below about 14%; further: read at 38.3 µM for the half of the compounds with a filed dose; 0% is about no effect
Shiga toxin inh – inhibitors of Shiga toxin in Vero cells; inhibition, % at 38.7 µM; 290,000 tested, 9.2% active; Vero cells, Shiga toxin protein synthesis inhibition reporter; in the data active means inhibition mostly above about 28%, no sharp cut-off; inactive means mostly below about 43%; further: 0% is about no effect
MARV entry inh – inhibitors of Marburg virus binding or cell entry; Marburg virus pseudotyped entry inhibition, cell reporter; AID 540276; Potency, µM (series often up to 37.8 µM), inactives show top-dose activity change, negative = inhibition, usual class: inhibitors; 300,000 tested, 1.8% active; calls by dose curve; tested in HEK293 cells; further: potency means the concentration at half of the fitted maximal effect; on the % scale 0 is the no-effect control and ±100 the full control effect
Pf growth 48h – P. falciparum growth inhibition at 48 hours (one generation). P. falciparum luciferase growth in erythrocytes, 48 h. Potency, µM (doses to about 28.7 µM), inactives show at the highest dose activity change, negative = inhibition, actives largely listed as inhibitors. 310,000 tested, 5.9% active. AID 504832; further: potency means the concentration at half of the fitted maximal effect; on the % scale 0 is the no-effect control and ±100 the full control effect
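Luciferase-expressing P. falciparum in infected erythrocytes (2% hematocrit, 0.1% parasitemia final) in RPMI 1640/0.5% Albumax were exposed to compound for 48 hours at 37 C, 5% CO2; growth read as luminescence.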
Numbers without * were called inactive; ? = inconclusive; . = no result given; [ ] = dose if it differs, or a comment. Unless noted, the call rests on the fitted dose curve; in most records, active means well fitted inhibition curve with a large enough effect; inconclusive means small, poorly fitted or top-dose-only effect, or another doubt; inactive means no such curve, though single readings can be large or run the other way.

SMILES | Lassa entry inh | Pf growth 96h | CHX counter | Shiga toxin inh | MARV entry inh | Pf growth 48h
CCOc1ccc(N=c2scc(-c3ccccc3)n2CCO)cc1 | -15.1% | -22.3% | 28.6* | 43.2 | ? | .
COc1cc(-c2cc(=O)c3c(C)cc(O)cc3o2)cc(OC)c1OC | -0.8% | . | . | . | -26.9% | .
COc1cccc(NC(=S)N/N=C2/CCCCc3ccccc32)c1 | . | ? | 41.6* | 55.4* | -0.9% | ?
CN(C)c1ccc(N=Cc2nc(-c3ccccc3)oc2O)cc1 | -2.3% | . | 10.9 | 17.2 | 24.8% | ?
CCOC(=O)c1cn2nc(Oc3ccc(C(=O)OC)cc3)ccc2n1 | 0.2% | -12.0% | 1.0 | -1.4 | -1.0%[14.2 µM] | ?
COc1ccc(N=Cc2sc3ccccc3c2Cl)cc1 | 12.8% | 32.4% | 25.0* | 13.0 | 3.2% | 32.1%
Cc1ccc2cc(CN(CC3CCCO3)C(=S)NCc3ccco3)c(=O)[nH]c2c1C (centres undefined) | 5.8µM* | 55.1% | -1.5 | -10.3 | 0.631µM* | ?
Nc1nn(-c2ccccc2)c(N)c1N=Nc1cccc(F)c1 | . | 200.2% | 62.0* | 88.0* | . | 142.0%
COc1ccc(NC2CCCN(C(=O)CCOc3ccccc3)C2)cc1 (centres undefined) | ? | ? | -2.1 | -3.0 | 21.2%[46.1 µM] | -6.1%
O=C(Nc1ccc2c(c1)OCO2)c1c(F)cccc1F | -12.7% | . | 33.4* | 74.8* | 0.8% | 169.0%
COC(=O)c1[nH]c2ccc(C)cc2c1NC(=O)CN1CCCc2ccccc21 | ? | 2.33µM* | 14.7 | 27.0 | ? | 4.15µM*
Cc1cccc(N2CC(C(=O)Nc3ccc(S(=O)(=O)N4CCCCC4)cc3)CC2=O)c1C (centres undefined) | 7.5% | ? | -5.4 | 18.4 | -25.9%[46.1 µM] | ?
O=C(Nc1ccccc1)c1ccc(S(=O)(=O)NCc2ccco2)cc1 | ? | 1.4% | -0.9 | -7.4 | ? | -1.0%
COc1ccc(-c2cc3ccccc3n2CC(O)CN2CCC(C)CC2)cc1 (centres undefined) | . | 41.3% | 5.4 | 19.0 | . | ?
C/C(=N\NC(=O)c1ccc(N(C)C)cc1)c1cccnc1 | . | -22.5% | 23.2* | 44.4 | . | 28.6%
CCOC(=O)c1cccc(NC(=O)C2CCCN(S(=O)(=O)c3c(C)nn(C)c3C)C2)c1 (centres undefined) | . | 9.28µM* | 3.7 | 19.8 | -3.9% | .
O=C(CN1C(=O)C(=O)N(Cc2ccco2)C1=O)Nc1ccccc1 | 12.7% | . | . | . | 0.1% | .
COc1cc2ccccc2cc1C(=O)Nc1ccccc1Cl | . | 31.5% | 86.5* | 70.8* | . | ?
Cc1cc(N(C)N)nc(NC(=O)NS(=O)(=O)c2ccccc2Cl)n1 | -10.7% | 19.7% | 16.3* | 21.4 | 7.9%[46.1 µM] | 10.5%
CCONC(=NC)c1nonc1N | -11.5% | 9.4% | -2.8 | 9.3 | 2.8%[46.1 µM] | -2.9%
O=C(NCCCNC(=O)c1cnccn1)c1ccc(Cl)c(Cl)c1 | 14.7% | 2.6% | 9.0 | -1.2 | -5.0%[46.1 µM] | -6.4%
COc1ccc(NC(=O)c2ccc(-c3ccc(C)c4ccccc34)o2)cc1 | 5.7% | 36.7% | 13.9 | 35.5 | 24.6% | 36.1%
COc1ccc(/C=N/NC(=O)CN(CCc2ccccc2)S(=O)(=O)c2ccc(NC(C)=O)cc2)cc1OC | ? | 9.28µM* | -3.4 | -5.9 | ? | ?
NC(=O)[C@H]1CC2(CC(c3cccc(NC(=O)COc4ccc(Cl)cc4)c3)=NO2)CN1C(=O)c1ccccc1C(=O)c1ccccc1 (some centres undefined) | . | 11.7µM* | -3.5 | -5.1 | . | 11.7µM*
O=C([C@H](O)c1ccccc1)N1CCC[C@H]1CO | 5.6% | -7.5% | -1.8 | -5.5 | -3.8% | 6.0%
SMILES | Lassa entry inh | Pf growth 96h | CHX counter | Shiga toxin inh | MARV entry inh | Pf growth 48h
CC(NC(=O)Nc1nnc(C(F)(F)F)s1)(C(F)(F)F)C(F)(F)F | 3.55µM* | 4.8% | 1.0 | 20.2 | ? | 3.29µM*
CCC(=O)Nc1cccc(C2=NOC3(C2)C[C@@H](C(N)=O)N(C(=O)COc2ccc(Cl)cc2)C3)c1 (some centres undefined) | . | 24.1% | -5.2 | -7.2 | . | ?
COc1cccc(CNC(=O)c2cccc(S(=O)(=O)N3CCN(c4ccc(F)cc4)CC3)c2)c1 | ? | ? | . | . | -27.4% | ?
CCSc1nnc(-c2cccs2)o1 | ? | . | 28.4* | 27.7 | 15.3% | 28.6%
CCOC(=O)N1CCC(NC(=O)CCC(=O)N2CC(C)Oc3ccccc32)CC1 (centres undefined) | 0.8% | ? | 4.8 | 22.9 | 2.3% | -3.9%
CC(=O)c1ccc(N2CCN(C(=O)CCC(=O)Nc3ccc4nc(N5CCCCC5)cc(C)c4c3)CC2)cc1 | 20.0%[46.1 µM] | . | . | . | 26.1%[46.1 µM] | .
Cc1ccc(NC(=O)C2(c3ccccc3)CC2(Cl)Cl)cc1C (centres undefined) | -5.1% | ? | 66.2* | 128.2* | -17.4% | ?
CCOc1ccc(NC(=O)c2cccc(OC(=S)N3CCC(C)CC3)c2)cc1 | 15.2% | 11.7µM* | 17.1* | 34.8 | 6.0% | ?
Cc1ccc2[nH]c3c(c2c1)CN(C(=O)CN1CCCc2ccccc21)CC3 | -13.3% | 4.65µM* | 19.4* | 68.9* | ? | 4.15µM*
C=CCN1C(=O)NC(=O)/C(=C/c2c(CCN(C)C(=O)c3ccccc3)cc3c(c2OC)OCO3)C1=O | . | -15.4% | -1.1 | -2.9 | . | ?
O=[N+]([O-])c1ccc2nc(-c3ccccc3)n(OCc3ccc(Cl)cc3)c2c1 | 1.3% | 13.1µM* | 18.0* | 17.8 | -12.5% | 30.3%
O=C(CSc1nc2ccccc2s1)N/N=C/c1ccc(C(=O)O)cc1 | . | -6.3% | 25.3 | 31.8 | . | 17.3%
c1ccc(COc2ccc(OCCCN3CCCCC3)cc2)cc1 | ? | 8.2% | 31.9* | 53.1* | ? | .
CC(=O)N1CCCN(Cc2cn(-c3ccc(C)cc3)nc2-c2cccc(C)c2)CC1 | . | ? | 9.1 | 20.1 | . | 9.28µM*
CSC1=C(C#N)C(c2ccc(Cl)cc2)C2=C(CC(C)(C)CC2=O)N1 (centres undefined) | ? | 17.3% | -5.5 | 27.5 | ? | 7.38µM*
Clc1ccccc1OCCN1CCCCC1 | 3.2% | 3.7% | 0.5 | -3.0 | -14.8% | 6.5%
C/C(Nc1ccc(C)cc1)=C(/C#N)C(N)=O | ? | 35.3% | 4.0 | 18.9 | 2.3% | .
CC(C)CCNC(=O)CN(C(=O)CCC(=O)Nc1ccccn1)c1ccc2c(c1)OCCO2 | -17.9% | -7.4% | 21.6* | 55.8* | -24.0% | 75.0%
COC(=O)C1=C(C(=O)OC)SC2(S1)C(C(=O)OC)=C(C(=O)OC)Sc1c2ssc1=O | 11.2µM* | . | . | . | ? | .
